The panel holds about 83,000 compounds, 20% with a hit somewhere; the sample as a whole holds those more often.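 Activity criterion: percent growth below 10, measured after cells in 96-well plates were exposed to a single compound concentration for 48 hours.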 The source made the active and inactive calls.
What was measured:
Test in all cases: NCI-60 one-dose screen, 48 h (100 = growth as untreated, 0 = no growth, -100 = all killed)
Conditions in all cases: 10 µM
NCI-H322M lung = tested on: NCI-H322M lung
HOP-92 NSCLC = tested on: HOP-92 NSCLC
NCI-H522 lung = tested on: NCI-H522 lung
RXF 393 renal = tested on: RXF 393 renal
SK-MEL-5 melanoma = tested on: SK-MEL-5 melanoma
EKVX NSCLC = tested on: EKVX NSCLC
CCRF-CEM leukemia = tested on: CCRF-CEM leukemia
OVCAR-4 ovarian = tested on: OVCAR-4 ovarian
T-47D breast = tested on: T-47D breast
BT-549 breast = tested on: BT-549 breast
MDA-MB-435 melanoma = tested on: MDA-MB-435 melanoma
SW-620 colon = tested on: SW-620 colon
HCT-116 colon = tested on: HCT-116 colon
HCC-2998 colon = tested on: HCC-2998 colon
KM12 colon = tested on: KM12 colon
M14 melanoma = tested on: M14 melanoma
UO-31 renal = tested on: UO-31 renal
MCF7 breast = tested on: MCF7 breast

Structure (SMILES) | growth (NCI-H322M lung) | growth (HOP-92 NSCLC) | growth (NCI-H522 lung) | growth (RXF 393 renal) | growth (SK-MEL-5 melanoma) | growth (EKVX NSCLC) | growth (CCRF-CEM leukemia) | growth (OVCAR-4 ovarian) | growth (T-47D breast) | growth (BT-549 breast) | growth (MDA-MB-435 melanoma) | growth (SW-620 colon) | growth (HCT-116 colon) | growth (HCC-2998 colon) | growth (KM12 colon) | growth (M14 melanoma) | growth (UO-31 renal) | growth (MCF7 breast)
CCOc1ccc(/C=N/NC(=O)Cn2nc(Cc3ccc(OC)cc3)c3onc(C)c3c2=O)cc1 | 62.1% (inactive) | -25.7% (active) | 46.6% (inactive) | -65.6% (active) | 89.2% (inactive) | 33.8% (inactive) | 17.9% (inactive) | 10.1% (inactive) | 16.3% (inactive) | 23.7% (inactive) | 50.5% (inactive) | 23% (inactive) | -23.3% (active) | -11.5% (active) | 47.9% (inactive) | – | – | –
Fc1ccc(/C=C/c2nc3ccccc3n3c(-c4ccc(Cl)cc4)nnc23)cc1 | – | 67.6% (inactive) | – | 58.8% (inactive) | 76.5% (inactive) | – | 0.524% (active) | – | 60.9% (inactive) | 79.3% (inactive) | 78.4% (inactive) | 44.3% (inactive) | 41.8% (inactive) | 102% (inactive) | 80.2% (inactive) | 63.8% (inactive) | 53.3% (inactive) | –
C#CCOc1cc(N(CC)CC)ccc1C(C(=O)NC(C)(C)C)N(C(=O)C1CCc2cc(F)ccc2O1)c1ccc(F)cc1F (stereo unspecified) | 81.6% (inactive) | 30.5% (inactive) | 30.7% (inactive) | 64.6% (inactive) | 11.2% (inactive) | – | 39.7% (inactive) | – | 37.4% (inactive) | 31.1% (inactive) | 40.6% (inactive) | 53.7% (inactive) | 24.7% (inactive) | 78.1% (inactive) | 25% (inactive) | – | – | –
C#C[C@]1(O)CC[C@H]2[C@@H]3CC=C4c5sc(Nc6ccc(C(F)(F)F)cn6)nc5CC[C@]4(C)[C@H]3CC[C@@]21C | – | -7.64% (active) | -51.1% (active) | -37.9% (active) | -97.1% (active) | -3.2% (active) | 6.72% (active) | – | 8.97% (active) | -50% (active) | 1.17% (active) | -32.8% (active) | -66.9% (active) | 4.01% (active) | -16.5% (active) | -21.4% (active) | – | –
COc1ccc(Cc2nn(CC(=O)N/N=C/c3ccc([N+](=O)[O-])cc3)c(=O)c3c(C)noc23)cc1 | 78.6% (inactive) | 91.6% (inactive) | – | 55.5% (inactive) | 92.8% (inactive) | 86.6% (inactive) | 69.5% (inactive) | – | 73.5% (inactive) | 87.4% (inactive) | 71.7% (inactive) | 60.9% (inactive) | 27% (inactive) | 105% (inactive) | 79.7% (inactive) | – | – | –
COc1cc2oc(-c3cccc(C(=O)Nc4ccc(Cl)cc4)c3)cc(=O)c2c(OCCNC(=O)[C@@H](N)CO)c1OC | 55.3% (inactive) | -2.3% (active) | – | 41.5% (inactive) | -81.9% (active) | – | -37.9% (active) | 86.7% (inactive) | 31.3% (inactive) | 58.9% (inactive) | 15.7% (inactive) | -37.7% (active) | 23.6% (inactive) | 20.5% (inactive) | 35.2% (inactive) | – | – | -51.8% (active)
COc1ccc(OC)c(-n2cc(C#N)c(N)c2C(=O)c2ccc(Cl)cc2Cl)c1 | – | 91.6% (inactive) | 7.18% (active) | 55.5% (inactive) | 54.2% (inactive) | – | 11.4% (inactive) | 86.2% (inactive) | 42.6% (inactive) | 48.3% (inactive) | -37.1% (active) | 26.8% (inactive) | 29.4% (inactive) | 64.8% (inactive) | 27.4% (inactive) | – | 56.7% (inactive) | 16.1% (inactive)
COc1ccc(C2c3sc4ccc(C)cc4c3Oc3nc(N)nc(N)c32)cc1 (stereo unspecified) | 89.3% (inactive) | – | 57.2% (inactive) | 64.8% (inactive) | 92.9% (inactive) | – | 82.8% (inactive) | – | 61.3% (inactive) | 84.5% (inactive) | 9.83% (active) | 84.8% (inactive) | 86.9% (inactive) | 94% (inactive) | 70.9% (inactive) | – | – | –
CCn1c(SCC(=O)Nc2ccc(-c3nc4ccccc4[nH]3)cc2)nc2ccccc2c1=O | -68.3% (active) | – | – | -87.1% (active) | -51.2% (active) | – | 44.7% (inactive) | – | -58.2% (active) | -83.6% (active) | -94.7% (active) | -35.5% (active) | -81.4% (active) | -31.6% (active) | -14.5% (active) | – | -95.4% (active) | -71.7% (active)
COC(=O)CNC(=O)COc1c(OC)c(OC)cc2oc(-c3cccc(C(=O)Nc4ccc(Cl)cc4)c3)cc(=O)c12 | – | 39.1% (inactive) | – | 45.9% (inactive) | 4.43% (active) | – | 94.7% (inactive) | – | 37.9% (inactive) | 1.95% (active) | 28.5% (inactive) | 51.4% (inactive) | 43.8% (inactive) | 74.2% (inactive) | 41.5% (inactive) | 7.29% (active) | 66.5% (inactive) | 22.5% (inactive)
